Rows were chosen to be rich in hits. Some 3.7% of all compounds tested hit in one or more screens of this group.
BRCA1 expr up: BRCA1 expression activation. MCF7-BRCA1-FFLuc reporter, luminescence, 48 h; response scale: scaled: vehicle 0%, 10 µM genistein 100%. Potency, µM (top dose mostly 46.1 µM), inactives show at the highest dose activation, hits mostly activators. hit rate 1.1% among 380,000. AID 624202; also: potency is read from the fitted curve at half-maximal effect; nearly all actives have a fitted effect of over 80% in size
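Activators of BRCA1 expression were detected as increased firefly luciferase luminescence in engineered MCF7 cells after 48 h compound incubation. Signals were scaled to genistein 10 microM as full activation.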
RGS4 inhibitor: blocks human RGS4-accelerated GTP hydrolysis | Potency, µM (highest dose often 114 µM), inactives show at the highest dose activity change, negative = inhibition, usual class: inhibitors | P49798 | hit rate 0.039% among 390,000 | Transcreener GDP fluorescence polarization, RGS4-accelerated GTP hydrolysis; also: potency is read from the fitted curve at half-maximal effect; % is scaled to controls: 0 for no effect and ±100 for the full control effect; nearly all actives have a fitted effect of over 75% in size
Target sequence (P49798 whole entry, looked up): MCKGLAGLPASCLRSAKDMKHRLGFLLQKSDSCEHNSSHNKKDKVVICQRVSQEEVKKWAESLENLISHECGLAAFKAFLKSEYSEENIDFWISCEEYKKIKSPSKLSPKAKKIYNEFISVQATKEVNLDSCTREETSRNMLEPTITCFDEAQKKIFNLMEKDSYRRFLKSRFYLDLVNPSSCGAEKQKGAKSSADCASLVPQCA
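MLSMR compounds (23 nl, pin-transferred) preincubated 10 min at room temperature with a 500nM (2x) first reagent, then RGS4 at 900nM (2x) plus Transcreener GDP mix added; fluorescence polarization (620/688 nm) read before and after 90 min at 30 °C.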
D3 antag: antagonists of human D3 dopamine receptor; D3R cells, DiscoveRx beta-arrestin luminescence, antagonist mode; stronger effect = lower value; max response, negative = inhibition, %; hit rate 2.5% among 360,000; AID 652054; in the data active = max response below about -50%; inconclusive = no clear call, values can overlap the other calls; also: % is scaled to controls: 0 for no effect and ±100 for the full control effect
Target sequence (P35462 whole entry, looked up): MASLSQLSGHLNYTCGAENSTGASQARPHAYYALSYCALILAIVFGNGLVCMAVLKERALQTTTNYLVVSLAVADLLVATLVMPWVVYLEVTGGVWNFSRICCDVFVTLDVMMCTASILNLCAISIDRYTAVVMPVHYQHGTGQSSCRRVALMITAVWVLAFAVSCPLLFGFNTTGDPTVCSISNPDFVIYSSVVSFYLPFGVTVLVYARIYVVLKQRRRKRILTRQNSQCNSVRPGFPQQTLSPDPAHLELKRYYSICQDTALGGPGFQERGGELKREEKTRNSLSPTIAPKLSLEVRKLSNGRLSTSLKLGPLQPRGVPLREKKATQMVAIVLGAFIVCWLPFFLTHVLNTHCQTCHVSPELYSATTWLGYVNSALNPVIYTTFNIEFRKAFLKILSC
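Cells plated overnight at 1500 cells/well, then exposed to library compounds with dopamine controls for 90 minutes at 37 degrees C. DiscoveRx reagent added for 30–60 minutes at room temperature; luminescence read, quantitative HTS format.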
PTHR1 agonist: agonists of human PTHR1 parathyroid hormone receptor; HEK293 GP2 PTHR1 cells, GloSensor cAMP luminescence, 1 h; Potency, µM (doses to about 115 µM), for inactives: top-dose activation, most hits filed as activators; hit rate 0.075% among 410,000; AID 743266; also: potency is read from the fitted curve at half-maximal effect; nearly all actives have a fitted effect of over 55% in size
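HEK-293-derived GP2 cells expressing PTHR1 and a GloSensor cAMP reporter, 3,000/well, plated overnight, given luciferin plus IBMX (each 0.5 mM as added) for 1 h at 37 °C, then compound for 1 h at 37 °C. Luminescence was read after 15 min at room temperature.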
B2AR arrestin: agonists driving beta-arrestin recruitment to human beta2-adrenergic receptor | P07550 | beta-arrestin recruitment to beta2AR, cell-based reporter | Potency, µM (highest dose often 46.1 µM), without a hit: at the highest dose activation, most hits filed as activators | hit rate 0.02% among 330,000 | AID 492947;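 also: potency is read from the fitted curve at half-maximal effect; 0% = DMSO controls and full agonism = EC100 isoproterenol or metaproterenol; nearly all actives have a fitted effect of over 65% in size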
DRD3 agonist: activates the human D3 dopamine receptor. D3R DiscoveRx beta-arrestin cells, luminescence, 90 min. max activation, %. hit rate 0.58% among 410,000. AID 652048; in the data active = max activation above about 30%; also: 0% is about no effect
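Cells at 1500/well, incubated overnight, then treated with pinned compounds (dopamine as control) for 90 min at 37 degrees C. DiscoveRx reagent added for 30 - 60 minutes at room temperature; luminescence read.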
* = called active by the depositor; i = inactive; ? = inconclusive; nt = not tested or not shown; ! = repeats disagree; [ ] = another dose, or the depositor's remark. Unless noted, calls follow the shape of the dose curve; as a rule, active = well fitted curve in the direction sought with a large enough effect; inconclusive = small, poorly fitted or top-dose-only effect, or another doubt; inactive = no such curve, though single readings can be large; an effect the other way counts as inactive or inconclusive.

SMILES	BRCA1 expr up	RGS4 inhibitor	D3 antag	PTHR1 agonist	B2AR arrestin	DRD3 agonist
O=C1CN(C(=O)COC(=O)c2ccccc2Br)c2ccccc2N1	-11%	-4%	-55*	i	-1%	-17
COC(=O)c1sccc1NC(=O)COc1ccc(Cl)cc1Cl	-29%	-11%	17	i	-1%	5
CC(C)c1ccc(S(=O)(=O)c2cnc(=S)[nH]c2N)cc1	-13%	-37%	-59*	-3%	0%	-7
COC(=O)c1[nH]c2cccc(OC)c2c1NC(=O)C(C)N1CCC(C)CC1 (stereo not drawn)	7%	20%	-9	-14%	-1%	-15
COc1ccccc1CNc1nc(-c2ccco2)nn1S(=O)(=O)c1ccc2ccccc2c1	nt	-23%	nt	-38%	nt	-4
O=C(Oc1ccc(C(=S)N2CCCCC2)cc1)c1ccccc1F	16%	-7%	-13	i	0%	-2
CC(=O)Oc1ccc(N2C(=O)c3cccc4c([N+](=O)[O-])ccc(c34)C2=O)cc1	-17%	1%	-100*	-95%	-1%	-14
COCCNC(=O)C1(C)CCCN(Cc2cccc(OC(=O)c3ccccc3)c2)C1 (stereo not drawn)	0%	nt	0	-15%	nt	0
CCOC(=O)c1ccc2ncc(-c3ccccc3)nc2c1	13µM*	-3%	7	-18%	0%	-3
Nc1nc(N2CCN(C/C=C/c3ccccc3)CC2)nc2ccccc12	-38%	-16%[11.4 µM]	-64*	-2%	0%	-15
CC1=C(c2ccc(C)c(C)c2)S(=O)(=O)N=C1N1CCN(c2cccc(C)c2)C(C)C1 (stereo not drawn)	nt	-10%	nt	-71%	nt	-21
COc1cccc(Nc2ncnc3ccccc23)c1	11µM*	2%	10	i	0%	-9
CNC(=S)NC1CC2CCCC(C1)N2Cc1ccccc1OC (stereo not drawn)	-1%	18%	-62*	i	-1%	-37
CC(OC(=O)c1ccc(Cl)c(S(=O)(=O)Nc2ccc(F)cc2)c1)C(=O)NC(N)=O (stereo not drawn)	-13%	13%[56.9 µM]	-5	-35%	-1%	9
CCOC(=O)C1CCN(C2CCN(Cc3nc(-c4ccccc4)no3)CC2)CC1	0%	-11%	7	-21%	-1%	4
CC(Nc1ccc2c(c1)OCCO2)C(=O)N1CCc2ccccc21 (stereo not drawn)	59%	-15%	8	-7%	0%	3
c1cc(CNC2C3CC4CC(C3)CC2C4)ccn1 (stereo not drawn)	3%	6%	-57*	-3%	0%	-16
CCC1Nc2ncnc(N3CCCCC3)c2N(Cc2ccccc2)C1=O (stereo not drawn)	-4%	-17%	-13	-24%	0%	-8
C=CCc1cc(Cl)ccc1OCCNCCOC	-11%	13%	-56*	-18%	0%	-12
COC(CN1CCc2c(C)nc3c(C#N)cnn3c21)OC	0%	18%	-3	3%	0%	7
CC(C)C(=O)Nc1ccc2oc(-c3cc(F)c(F)cc3Cl)nc2c1	2.8µM*	-10%	-7	i	-1%	-2
Clc1cccc(CNCCCSc2ncccn2)c1	1%	-13%	-52*	i	-1%	-24
COCC(=O)Nc1nnc(-c2cccs2)s1	?	20%	-72*	-3%[57.5 µM]	0%	-3
CC1CN(CCOCCOc2ccccc2-c2ccccc2)CC(C)O1 (stereo not drawn)	-1%	-1%	-21	i	-1%	-20
Oc1c(Cl)cc(Cl)cc1/C=N/Nc1ncc(Br)cn1	-49%	34%	-107*	-9%	0%	-25
SMILES	BRCA1 expr up	RGS4 inhibitor	D3 antag	PTHR1 agonist	B2AR arrestin	DRD3 agonist
COc1ccc(CNC(=O)/C=C/c2ccc(OCCCF)cc2)cc1	24%	12%	0	-3%[57.5 µM]	-1%	-1
CCNC(=O)C1(C)CCN(Cc2csc(-c3ccccc3)n2)C1 (stereo not drawn)	41%	nt	-113*	i	nt	-27
Cc1ccc(S(=O)(=O)N[C@H](C(=O)OCC(=O)NC(=O)c2cccn2C)C(C)C)cc1	-9%	26%	2	-9%	nt	35*
Cc1ccc(CNC(=O)NCc2ccccc2)cc1	49%	1%	23	i	-1%	2
O=C(NC1CCCC1)C1CC(c2ccc(F)cc2)=NO1 (stereo not drawn)	10µM*	-11%	-14	i	0%	-5
Cc1ccc(-n2ncc3c(Nc4cccc(C)c4)ncnc32)cc1	2.8µM*	-8%	nt	i	nt	-9
CCOC(=O)CC[C@H](NC(=O)Cn1cc(C)c(=O)[nH]c1=O)C(=O)OCC	11%	3%	3	i	nt	6
O=C(Nc1ccccc1)c1ccc(-c2ccccc2C(F)(F)F)o1	5%	-53%	-11	-26%	0%	-22
COc1ccc(/C=N/NC(=O)CC(=O)N/N=C/c2ccc(OC)cc2)cc1	-3%	8%	-4	-16%	0%	-2
CN(C)CCCN1c2ccc([N+](=O)[O-])cc2CCc2cc([N+](=O)[O-])ccc21	-4%	-22%	nt	-96%	nt	nt
NS(=O)(=O)c1ccc(NC(=O)COC(=O)CCCN2C(=O)c3cccc4cccc(c34)C2=O)cc1	-2%	-21%	-11	i	-1%	-2
CCOc1ccc(OCC)c(-c2c(=O)n(OCc3ccc(C(C)(C)C)cc3)c3ccccc3[n+]2[O-])c1	-24%	1%	11	i	-1%	52*
ONC(=Nc1cccc(C(F)(F)F)c1)c1cccnc1	-17%	-12%	-63*	i	0%	-2
C[C@H](O)[C@@H]1CN2CCc3c([nH]c4ccc(-c5ccc6c(c5)OCO6)cc34)[C@@H]2C[C@@H]1N(C)C(=O)Nc1cc(Cl)cc(Cl)c1	-73%	nt	-25	7%	nt	-10
CCC(C)(C)NC(=O)C(c1ccc(OC)cc1)N(C(=O)CCC(=O)Nc1cc(C)on1)C(C)(C)C (stereo not drawn)	-27%	-9%	4	-21%	0%	-32
COc1ccc(-n2nc([N+](=O)[O-])c(=NCc3cccnc3)n2O)cc1	40%	-10%	9	i	0%	-25
C=C1C(=O)O[C@H]2[C@H]1CC/C(C)=C\CC[C@@]1(C)O[C@@H]21	nt	nt	nt	nt	nt	-10
O=c1oc2cc(Br)ccc2n1CSC1=NCCS1	-7%	?	-53*	-11%	0%	-9
O=[N+]([O-])c1ccc(/C=N/n2c(COc3ccccc3)n[nH]c2=S)cc1	1%	-41%	-90*	i	0%	-3
C=C1CSc2nc3ccccc3c(=O)n21	6%	-3%	-55*	-26%	nt	7

Bioassay records: PubChem, National Center for Advancing Translational Sciences (NCATS)
